Results on 13 compounds are retold here after PubChem BioAssay.

Assay [1] in a line: inhibitors of TNFa-induced NFkB p65 translocation, primary screen, imaging, HUVEC, MLSMR starter and 10KST1 sets (AID 438;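 active means inhibition above 20% together with a positive visual image hit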;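 further: compound added about 3h40 before a 20 min TNFalpha stimulation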;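 on inhibition: signal is the nuclear over cytoplasmic p65 intensity ratio per well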). As to conditions: HUVEC TNFa-induced p65 nuclear translocation; cell count: measured here: nuclei count (cytotoxicity indicator), at 2.08 µM; inhibition: at 2 µM, stronger effect = higher value, 0% TNFa-plus-vehicle, 100% no-TNFa wells.
A short description of assay [2]: inhibitors of E-selectin induction by TNFa, primary screen, imaging, HUVEC, immunofluorescence, MLSMR starter and 10KST1 sets (AID 487;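 active means visually confirmed hit in the image check and inhibition above 20%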;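 on inhibition: signal is fraction of cell area covered by stained E-selectin grains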;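 on nuclei count: 100% = median nuclei count of all wells on the same plate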). As to conditions: HUVEC TNFalpha-induced E-selectin immunofluorescence imaging, at 2 µM; inhibition: stronger effect = higher value; nuclei count: measured here: cell number, toxicity.
Assay [3] in a line: DUSP6 inhibitors restoring Erk phosphorylation by chemical complementation, primary imaging in DUSP6-transfected HeLa (AID 609;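 active means compounds giving at least 50% inhibition in the cell-based MKP-3 phosphatase rescue imaging test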;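 on inhibition: phospho-Erk level distribution per well compared with pooled transfected vehicle control wells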). As to conditions: HeLa MKP-3 transfected, phospho-Erk imaging KS statistic, at 10 µM, cells stimulated with TPA for 15 min.
For assay [4], the target named is Dual specificity protein phosphatase 6 (Homo sapiens) (UniProt Q16828). Described as above. Conditions: HeLa MKP-3 transfected, phospho-Erk imaging KS statistic; at 10 µM; stronger effect = higher value; cells stimulated with TPA for 15 min.
Assay [5] addresses Voltage-gated potassium channel subunit beta-2 (Rattus norvegicus) (UniProt P62483). Description: KvBeta enzyme negative modulators, primary screen, biochemical, NADPH fluorescence (AID 622;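 active means fluorescence slope higher than the sample average by over 3 SD, cut at about -0.22 in these data, passing the limit was not always enough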;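 further: slope of raw intensity against log time taken from 70 to 1610 s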). As to conditions: recombinant KvBeta, 4-cyanobenzaldehyde reduction, at 10 µM, stronger effect = higher value.
Assay [6] has the same target. Description: KvBeta positive modulators, primary screen, biochemical, NADPH fluorescence (AID 623).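 Further: fluorescence intensity change per second fitted from 20 to 320 s.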 As to conditions: Recombinant KvBeta, NADPH fluorescence decrease slope, 10 min; at 10 µM; stronger effect = lower value.
Assay [7] has as its target Muscarinic acetylcholine receptor M4 (Homo sapiens) (UniProt P08173). The experiment in a line: compounds altering M4/GIRK thallium flux, either direction, primary screen, M4 allosteric agonist project, cell-based, HEK293 M4/GIRK, BTC-AM (AID 625;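 active means fluorescence slope after compound addition differing from the mean of all tested samples at 99.7% confidence, mostly higher but some lower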;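 further: thallium influx through GIRK channels coupled to M4 in HEK293 cells with BTC-AM dye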). Conditions: at 10 µM, actives lie on both sides.
The nature of assay [8]: inhibitors of larval lipid processing in zebrafish, primary screen, whole organism, PED6 fluorescence, gall bladder and intestine (AID 686;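 active means a full or partial loss of lipid-probe fluorescence in the fish gall bladder, intestine or both, judged by eye; inactive means no fluorescence loss, or compound toxic to the fish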;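 further: larvae 5 to 7 days old with five fish per well; signal comes from phospholipase A2 cleavage of quenched PED6 carried via bile; overnight exposure to compound and PED6 before scoring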). Conditions: Zebrafish larvae PED6 lipid processing, fluorescence scoring; screened at 20 µM (by protocol).
The nature of assay [9]: inhibitors of Chlamydomonas gravitaxis, primary screen, whole organism, Chlamydomonas reinhardtii, WT vs cilia-less mutant, absorbance, 96-well (AID 463189;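 active means inhibition at or above 50% relative to wild type and mutant plate controls; inactive means inhibition below 50%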;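 further: 0% = wild type cc124 cells in DMSO and 100% = ciliumless bld1 mutant cells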). As to conditions: OD600 absorbance, 2 days, at 10 µM, stronger effect = higher value.
The mark [10] stands for this setting: measured here: cell density z-score.
Setting [11] is: measured here: nuclear c-Myc green intensity z-score.
The mark [12] stands for this setting: measured here: nuclear pErk red intensity z-score, stronger effect = higher value.

Activity calls are given as the source filed them.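 How the source made its calls, unless noted: active means NADPH fluorescence slope more negative than the mean of all samples by about 3 SD, 99.7% confidence; inactive means the rest.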

Dual specificity protein phosphatase 6 (Homo sapiens), sequence (Q16828 whole entry, looked up): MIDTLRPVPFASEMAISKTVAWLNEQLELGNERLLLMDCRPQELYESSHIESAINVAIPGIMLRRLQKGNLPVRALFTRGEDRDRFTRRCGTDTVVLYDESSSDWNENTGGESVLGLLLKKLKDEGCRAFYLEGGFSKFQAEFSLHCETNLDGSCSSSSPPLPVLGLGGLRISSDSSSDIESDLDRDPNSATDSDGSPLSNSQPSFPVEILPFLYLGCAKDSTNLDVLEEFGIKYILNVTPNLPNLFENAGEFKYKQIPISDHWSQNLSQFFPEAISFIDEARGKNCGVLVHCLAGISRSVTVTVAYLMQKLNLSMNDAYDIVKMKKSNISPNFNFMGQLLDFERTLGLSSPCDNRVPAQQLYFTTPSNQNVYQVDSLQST
Voltage-gated potassium channel subunit beta-2 (Rattus norvegicus), sequence (P62483 whole entry, looked up): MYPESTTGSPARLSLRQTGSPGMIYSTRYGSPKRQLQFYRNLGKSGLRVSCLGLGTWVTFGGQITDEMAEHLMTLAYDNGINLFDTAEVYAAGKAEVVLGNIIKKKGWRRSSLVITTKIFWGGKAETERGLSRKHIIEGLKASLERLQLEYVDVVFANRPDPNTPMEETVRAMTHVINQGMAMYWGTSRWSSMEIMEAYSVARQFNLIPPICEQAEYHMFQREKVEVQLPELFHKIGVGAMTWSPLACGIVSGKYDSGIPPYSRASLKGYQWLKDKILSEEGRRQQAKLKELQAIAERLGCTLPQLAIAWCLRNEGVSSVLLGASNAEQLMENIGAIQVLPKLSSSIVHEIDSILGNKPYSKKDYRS
Muscarinic acetylcholine receptor M4 (Homo sapiens), sequence (P08173 whole entry, looked up): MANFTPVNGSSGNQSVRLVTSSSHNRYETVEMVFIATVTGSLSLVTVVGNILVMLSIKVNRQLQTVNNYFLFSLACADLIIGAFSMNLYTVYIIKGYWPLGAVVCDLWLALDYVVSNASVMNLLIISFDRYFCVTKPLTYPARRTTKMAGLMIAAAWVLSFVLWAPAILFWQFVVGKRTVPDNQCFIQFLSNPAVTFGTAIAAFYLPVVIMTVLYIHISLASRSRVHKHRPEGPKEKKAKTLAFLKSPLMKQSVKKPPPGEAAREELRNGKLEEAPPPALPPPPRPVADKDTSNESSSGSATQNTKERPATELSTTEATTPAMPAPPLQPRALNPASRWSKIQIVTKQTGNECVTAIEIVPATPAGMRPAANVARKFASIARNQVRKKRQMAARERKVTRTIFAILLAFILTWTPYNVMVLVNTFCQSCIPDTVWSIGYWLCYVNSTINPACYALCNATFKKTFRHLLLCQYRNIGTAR

A word on the inhibition: it is the relative decrease from the control value, in per cent. For `O=C(Nc1nnc(SCc2ccccc2F)s1)c1ccco1`, in assay [1], the cell count came out at 600. Further, the inhibition in [1] was -10.3% (inactive); in assay [2], -62.9% (inactive); in [4], 5.35% (inactive); in [9], 39.5% (inactive). Further, the nuclei count in [2] is 109%. Further, the z-score in [3] (setting [10]) was -0.259; in [3] (setting [11]), -0.419; in assay [3] (setting [12]), -0.101. Moreover, the values for the fluorescence slope in assay [5] and in assay [7] were -0.502 (inactive) and 0.00604 (inactive), respectively. For the same compound, in assay [6], the NADPH fluorescence slope was -5.2e-05 (inactive). Further, the compound was classed as inactive in assay [8].

As to `Cc1ccc(NC(=O)Cn2nc(C)c3ccccc3c2=O)cc1`, the cell count in [1] came to 576. The inhibition is -1.6% (inactive) in [1], -60.9% (inactive) in [2], 9.07% (inactive) in assay [4] and -6.33% (inactive) in assay [9]. The compound also yielded a nuclei count in [2] of 134%. The z-score was 1 in [3] (setting [10]), -0.268 in assay [3] (setting [11]) and 1.91 in assay [3] (setting [12]). Besides, the fluorescence slope was -0.496 (inactive) in assay [5] and 0.00582 (inactive) in [7]. Besides, the NADPH fluorescence slope in assay [6] is -0.000121 (inactive). The compound was classed as inactive in [8].

Regarding `CCc1[nH]c(=O)c(C#N)c2c1CCCC2`, the cell count in assay [1] turned out to be 388. The inhibition was -8.1% (inactive) in [1], -57.4% (inactive) in [2], -12.6% (inactive) in assay [4] and 26.8% (inactive) in assay [9]. In addition, the nuclei count in assay [2] worked out at 173%. Moreover, the z-score is -0.973 in assay [3] (setting [10]), 0.856 in assay [3] (setting [11]) and 2.79 in assay [3] (setting [12]). Besides, the fluorescence slope in assay [5] was -0.495 (inactive); in assay [7] it was 0.00393 (inactive). Besides, the NADPH fluorescence slope in assay [6] was -0.000126 (inactive). Further, the compound was called inactive in assay [8].

As to `Cn1c(OCc2cccnc2)nc2c1c(=O)n(Cc1ccccc1)c(=O)n2C`, the cell count in assay [1] came to 719. Also, the inhibition in assay [1] was -11.2% (inactive); in [2], -145% (inactive); in [4], 25.8% (inactive); in assay [9], 21.1% (inactive). Besides, the nuclei count in assay [2] was determined as 176%. The z-score in assay [3] (setting [10]) was 1.38; in assay [3] (setting [11]), -0.255; in [3] (setting [12]), -1.04. Also, the fluorescence slope in assay [5] is -0.489 (inactive); in assay [7], 0.00844 (inactive). In addition, the NADPH fluorescence slope in [6] is -5.3e-05 (inactive). The call in [8] was inactive.

Turning to `O=C1C(=O)N(CCCn2ccnc2)C(c2ccccn2)/C1=C(/O)c1ccccc1` (centres undefined), the cell count in assay [1] was 436. Besides, the inhibition in [1] is -12.2% (inactive); in assay [2], -259% (inactive); in [4] it was 9.37% (inactive); in [9] it was 0.678% (inactive). This compound also showed a nuclei count in assay [2] of 147%. Also, the figures for the z-score in [3] (setting [10]), in assay [3] (setting [11]) and in assay [3] (setting [12]) were -0.279, -1.33 and 0.494, respectively. Besides, the values for the fluorescence slope in assay [5] and in assay [7] were -0.469 (inactive) and 0.00446 (inactive), respectively. Further, the NADPH fluorescence slope in [6] is -5.2e-05 (inactive). In addition, the outcome in [8] was inactive.

On to `Cc1cc(=O)oc(C)c1C(=O)NCC(C)NC(=O)c1c(C)cc(=O)oc1C` (centres undefined), for which the cell count in assay [1] amounted to 531. Besides, the inhibition in assay [1] was 3.7% (inactive); in assay [2], 32.8% (inactive); in assay [4] it was 19.8% (inactive); in assay [9], 20.8% (inactive). This compound gave a nuclei count in assay [2] of 164%. In addition, the z-score was 0.5 in assay [3] (setting [10]), -1.12 in [3] (setting [11]) and -0.355 in assay [3] (setting [12]). Further, the fluorescence slope in assay [5] was -0.384 (inactive); in assay [7] it was 0.00562 (inactive). In addition, the NADPH fluorescence slope in assay [6] is -5.3e-05 (inactive). The call in [8] was inactive.

As to `C=CCn1c(-c2ccc(OC)c(OC)c2)n[nH]c1=S`, the cell count in [1] came out at 515. The inhibition in [1] was -3.9% (inactive); in assay [2], 9.4% (inactive); in assay [4], 5.95% (inactive); in assay [9] it was 30.5% (inactive). In assay [2], the nuclei count came out at 150%. The z-score in assay [3] (setting [10]) was 0.455; in assay [3] (setting [11]), -1.23; in assay [3] (setting [12]), -0.521. Also, the values for the fluorescence slope in assay [5] and in assay [7] were -0.338 (inactive) and 0.00705 (inactive), respectively. Further, the NADPH fluorescence slope in [6] is -3.6e-05 (inactive). Further, the compound was called inactive in assay [8].

`CC(Sc1ccc2ccccc2n1)C(=O)O` (centres undefined): the cell count in [1] amounted to 709. Also, the inhibition was -5.5% (inactive) in [1], 23% (inactive) in [2], 7.21% (inactive) in [4] and -8.1% (inactive) in assay [9]. The nuclei count in [2] was 185%. The z-score in assay [3] (setting [10]) was 0.12; in assay [3] (setting [11]) it was 0.234; in assay [3] (setting [12]), -0.321. Besides, the figures for the fluorescence slope in assay [5] and in [7] were -0.478 (inactive) and 0.00615 (inactive), respectively. In addition, the NADPH fluorescence slope in [6] is -9e-05 (inactive). The compound was called inactive in assay [8].

Turning to `CCC(NC(=O)Nc1ncccc1C)(C(F)(F)F)C(F)(F)F`, the cell count in assay [1] turned out to be 612. Moreover, the inhibition was 5.3% (inactive) in assay [1], -36.6% (inactive) in assay [2], 20.2% (inactive) in [4] and 35.4% (inactive) in [9]. This compound also yielded a nuclei count in assay [2] of 104%. The z-score in assay [3] (setting [10]) is 1.12; in assay [3] (setting [11]), 0.397; in assay [3] (setting [12]) it was -1.61. Further, the fluorescence slope in assay [5] is -0.508 (inactive); in assay [7] it was 0.00598 (inactive). The NADPH fluorescence slope in [6] is -1.7e-05 (inactive). In addition, the outcome in [8] was inactive.

`COc1cccc(C(=O)Nc2ccc(-c3nnc(-c4ccco4)o3)cc2)c1`: in assay [1], the cell count worked out at 684. Besides, the inhibition in [1] was 6.3% (inactive); in [2], 25.7% (inactive); in [4], 1.63% (inactive); in assay [9] it was -6.98% (inactive). Further, the nuclei count in assay [2] came to 158%. Moreover, the z-score in assay [3] (setting [10]) was -0.186; in [3] (setting [11]), 0.958; in assay [3] (setting [12]), -0.649. Moreover, the fluorescence slope was -0.476 (inactive) in [5] and 0.00624 (inactive) in assay [7]. In addition, the NADPH fluorescence slope in assay [6] is -4.6e-05 (inactive). Further, the compound was classed as inactive in assay [8].

With `CCC1SC2=NC(C)=C(C(=O)OCCOC)C(c3ccc(C(=O)OC)cc3)N2C1=O` (centres undefined), the cell count in assay [1] stood at 441. Besides, the inhibition in [1] is -11.9% (inactive); in assay [2], -71.6% (inactive); in assay [4] it was -2.29% (inactive); in assay [9], 6.13% (inactive). This compound also returned a nuclei count in assay [2] of 154%. Besides, the z-score in assay [3] (setting [10]) is 0.414; in assay [3] (setting [11]), -0.811; in assay [3] (setting [12]) it was -0.806. The fluorescence slope in assay [5] is -0.411 (inactive); in assay [7], 0.0052 (inactive). In addition, the NADPH fluorescence slope in assay [6] was -4.9e-05 (inactive). In assay [8], the compound was classed as inactive.

For `COc1ccc2c(c1OC)C(=O)N1c3ccccc3C(=O)N(c3ccccc3F)C21` (centres undefined), in assay [1], the cell count amounted to 708. In addition, the inhibition in assay [1] is -7.9% (inactive); in [2], -37.7% (inactive); in assay [4], 5.35% (inactive); in [9], 3.94% (inactive). In assay [2], this compound yielded a nuclei count of 134%. In addition, the figures for the z-score in assay [3] (setting [10]), in [3] (setting [11]) and in assay [3] (setting [12]) were 0.797, -1.74 and -0.312, respectively. The fluorescence slope in assay [5] is -0.444 (inactive); in assay [7], 0.00636 (inactive). In addition, in [6], the NADPH fluorescence slope is -5.7e-05 (inactive). Also, the compound was called inactive in [8].

For `CCOC(=O)c1[nH]c2ccc(C)cc2c1N=CN(CC)CC`, the cell count in assay [1] amounted to 681. Besides, the inhibition in [1] was -16.8% (inactive); in assay [2] it was -97.9% (inactive); in assay [4], 3.97% (inactive); in [9], -5% (inactive). Further, the nuclei count in [2] worked out at 174%. Besides, the z-score is -1.2 in assay [3] (setting [10]), 1.5 in assay [3] (setting [11]) and 0.686 in [3] (setting [12]). Further, the fluorescence slope is -0.474 (inactive) in [5] and 0.00485 (inactive) in [7]. Besides, the NADPH fluorescence slope in assay [6] is -7.5e-05 (inactive). For the same compound, the compound was classed as inactive in assay [8].
